Source: PubChem BioAssay AID463173 (ICCB-Longwood Screening Facility, Harvard Medical School, 2010)
Among all 52,000 compounds or so, about 4,300 (8.3%) were called active. What follows is part of a selection rich in actives, with near analogues and random picks from the rest. A number with no mark means an inactive call. Rule as the data show it: active = survival mostly below about 52% (no sharp cut-off); inactive = mostly above about 56%.

System: DeltatarO mutant
Assay: S. aureus survival, RN4220 and DeltatarO strains – OD600, teichoic acid synthesis inhibitors, primary screen (AID 463173)
Conditions: S. aureus RN4220 wild type/DeltatarO growth, OD600, 18 h, active compounds read low, screened at 18.75 µg/mL (by protocol)

SMILES	survival
CCn1c(SC)nnc1C1CCCN(Cc2ccccc2)C1 (stereo unspecified)	100%
Nc1nonc1-c1nc2ccccc2n1Cc1cccc(Cl)c1	80%
Cc1cccc(CNC(=O)Cn2nc(C)n3c(cc4cc(F)ccc43)c2=O)c1	77%
Cc1cc(Cl)ccc1NC(=O)Cn1nnc2sc(-c3ccccc3)cc2c1=O	106%
COc1ccc(C)cc1NC(=O)N(Cc1ccc(C)o1)C1CCN(C(C)=O)CC1	8% (active)
CCOC(=O)N1CCC(NC(=O)c2c(C)nn(-c3cccc(C)c3)c2-n2cccc2)CC1	89%
CC(C)c1ccc(NC(=O)C(C)N(c2ccccc2)S(C)(=O)=O)cc1 (stereo unspecified)	65%
CC(=O)N1Cc2ccccc2C(C)CC12CCCC2 (stereo unspecified)	119%
COc1ccc(C2=Nn3c([n+](C)c4ccccc43)SC2)cc1	0% (active)
COCCN(CCOC)C(=O)c1cc2c(=O)n3ccccc3nc2n1C	51%
COCc1[nH]nc2c1C(c1ccc(F)c(F)c1)C(C#N)=C(N)O2 (stereo unspecified)	74%
CC(=O)c1ccc(NC(=O)CCc2c(C)nn(-c3ccc4nncn4n3)c2C)cc1	91%
O=C(/C=C/c1cn(CC(O)CN2CCc3ccccc32)c2ccccc12)c1ccc(Br)cc1 (stereo unspecified)	68%
Cc1cccc(Cn2c(CN3CCCC(C)C3)nc3c2c(=O)n(C)c(=O)n3C)c1 (stereo unspecified)	73%
Cc1cccc(-c2cc(NC(=O)C(C)(C)C)n(-c3ccccc3)n2)c1	99%
CCC(C(=O)Nc1cc(C)ccc1OC)n1nnc(C(=O)OC)c1C(=O)OC (stereo unspecified)	94%
O=C(Nc1ccc(F)cc1)C1CCN(S(=O)(=O)c2ccc3c(c2)CCCN3C(=O)C2CCC2)CC1	73%
Cc1csc2nc(-c3ccc(NS(=O)(=O)c4cc(F)ccc4F)cc3)cn12	87%
CCOc1ccc(OCC)c(NC(=O)c2ccc(-c3ccccc3)s2)c1	27% (active)
COc1ccc(NC(=O)N2CCc3c(sc4c3CCCC4)C2c2ccccc2OC)cc1 (stereo unspecified)	54% (active)
CCOc1ccc(CCNC(=O)c2c(C)oc3ncn(C)c(=O)c23)cc1	84%
COc1cc(OC)c(NC(=O)CSC2=Nc3ccccc3N=C(c3ccc(F)cc3)C2)cc1Cl	65%
CC(C)(C)c1nnc(NC(=O)CS(=O)(=O)Cc2ccccc2)s1	95%
COc1ccc(CC(CC(=O)O)C(=O)NCc2ccccc2)cc1 (stereo unspecified)	81%
CCc1ccc(CSc2nc(-c3ccc(OC)cc3)nc3c2Cc2c(CO)cnc(C)c2O3)cc1	72%
COc1ccc(-c2nc(CSc3nncn4c3cc3oc(C)cc34)c(C)o2)cc1	56%
